# Rows were chosen to be rich in hits. Some 4.1% of all compounds tested hit in one or more screens of this group.
# rCAG binder: binds r(CAG) RNA repeats | inhibition, % at 3 µM | actives 1.3% (n = 370,000) | r(CAG) RNA repeat, TO-PRO-1 dye displacement fluorescence;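 active = inhibition above the plate cutoff, the mean of all test compounds on that plate plus 3 SD, cut at about 35% in these data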;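 note: 0% = DMSO alone and 100% = 100 µM mitoxantrone as full dye displacement; higher means more dye released from RNA so lower well fluorescence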
# ABHD5-PLIN5 inh: inhibitors of human ABHD5-perilipin-5 interaction; Q00G26+Q8WTS1; actives 0.78% (n = 360,000); inhibition, % at 4 µM; Split G. princeps luciferase complementation, luminescence, 4 h;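 active = inhibition above the mean inhibition across every tested compound plus 3 SD, cut at about 22% in these data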;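 note: 0% = DMSO only wells and the 100% control is not disclosed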
# MBD2 DNA inh: MBD2-methylated oligo binding inhibition; TR-FRET, MBD2 binding to methylated oligonucleotide; inhibition, % at 4.4 µM; actives 0.31% (n = 370,000); AID 686964; in the data active = inhibition above about 13%
# PRMT1 FP inh: blocks human protein arginine methyltransferase 1. recombinant PRMT1, activity-based probe fluorescence polarization. inhibition, % at 2.79 µM. actives 1.3% (n = 370,000). AID 652257;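 active = inhibition above about 21% made by adding two undisclosed values, limit read from the data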
# UHRF1 MBD2 ctr: UHRF1 methyl-DNA binding inhibition; Q96T88; UHRF1 binding to methylated oligo, TR-FRET; inhibition, % at 4.4 µM; actives 0.75% (n = 370,000); in the data active = inhibition above about 21%;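 note: UHRF1 SRA domain binding a hemimethylated CpG hairpin DNA probe; 0% = median of test compound wells and 100% = reference inhibitor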
# Target sequence (Q96T88 whole entry, looked up, the tested form may be a part): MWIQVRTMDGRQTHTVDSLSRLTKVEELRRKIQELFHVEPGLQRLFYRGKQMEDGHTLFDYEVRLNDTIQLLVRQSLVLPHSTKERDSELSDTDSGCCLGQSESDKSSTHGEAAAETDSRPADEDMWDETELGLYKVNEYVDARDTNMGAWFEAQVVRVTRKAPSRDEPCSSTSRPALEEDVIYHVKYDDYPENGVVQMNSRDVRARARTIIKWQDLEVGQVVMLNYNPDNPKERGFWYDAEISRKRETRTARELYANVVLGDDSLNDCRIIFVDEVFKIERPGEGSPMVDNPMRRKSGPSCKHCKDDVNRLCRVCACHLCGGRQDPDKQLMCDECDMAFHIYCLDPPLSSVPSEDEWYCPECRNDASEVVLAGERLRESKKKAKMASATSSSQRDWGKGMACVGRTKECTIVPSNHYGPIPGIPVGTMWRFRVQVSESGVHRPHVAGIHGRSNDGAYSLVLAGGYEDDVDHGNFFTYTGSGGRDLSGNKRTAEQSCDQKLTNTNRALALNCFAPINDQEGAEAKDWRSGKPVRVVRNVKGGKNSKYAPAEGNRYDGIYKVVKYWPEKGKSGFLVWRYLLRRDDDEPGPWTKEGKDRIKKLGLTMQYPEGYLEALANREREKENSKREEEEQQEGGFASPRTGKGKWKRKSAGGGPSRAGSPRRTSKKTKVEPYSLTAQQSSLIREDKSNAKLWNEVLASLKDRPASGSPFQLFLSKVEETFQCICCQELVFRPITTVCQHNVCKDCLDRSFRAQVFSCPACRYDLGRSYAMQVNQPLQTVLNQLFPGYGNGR
# LEDGF integ inh: blocks HIV-1 LEDGF/p75-dependent DNA integration | AID 743269 | TR-FRET IN-LEDGF/p75 DNA integration, Eu/Cy5 | actives 0.64% (n = 370,000) | inhibition, % at 3.7 µM;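 active = inhibition above the screen-wide mean plus 3 SD, cut at about 13% in these data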;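 note: signal is the Cy5 over europium emission ratio at 671 and 618 nm; 0% = plate median of compound wells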
# rCAG bind conf: r(CAG) RNA repeat binding, confirmation | shares compounds with rCAG binder | TO-PRO-1 dye displacement fluorescence | inhibition, % at 3 µM | actives 70% (n = 4,300);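 active = inhibition above a per-plate cutoff, the mean inhibition of sample wells plus 3 SD, cut at about 35% in these data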;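 note: loss of TO-PRO-1 fluorescence as compound displaces dye from 1x1 AA loop RNA; 0% = DMSO only wells and 100% = 100 µM mitoxantrone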
# DNA CAG counter: DNA CAG dye complex inhibition counter-screen; shares compounds with rCAG binder; d(CAG) DNA oligo TO-PRO-1 dye displacement, fluorescence; inhibition, % at 3 µM; actives 94% (n = 4,300); AID 652068;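 active = inhibition above its plate's cutoff, the mean test-well inhibition plus 3 SD, cut at about 4.8% in these data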;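 note: 0% = DNA dye mix with DMSO and 100% = 100 µM mitoxantrone; hits displace the dye from DNA and so lower well fluorescence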
# dCAG dye DR: DNA CAG dye complex inhibition, dose response counter-screen | IC50, µM | actives 20% (n = 250) | AID 686960 | shares compounds with rCAG binder | DNA CAG/GTC duplex TO-PRO-1 dye displacement fluorescence; in the data active = IC50 below about 10 µM
# An asterisk follows results filed as active; i = inactive; x = no result given.
SMILES,rCAG binder,ABHD5-PLIN5 inh,MBD2 DNA inh,PRMT1 FP inh,UHRF1 MBD2 ctr,LEDGF integ inh,rCAG bind conf,DNA CAG counter,others
Cc1cccc(NS(=O)(=O)c2nnc(NC(=O)CC(C)C)s2)c1,13,-7,2,-2,1,-4,x,x,
CC1(C)Cc2c(c(N3CCOCC3)nc3sc(C(=O)Nc4cccc(Cl)c4)c(N)c23)CO1,10,11,-7,8,-1,-1,x,x,
Cc1cccc(NS(=O)(=O)c2nnc(NC(=O)c3ccc(C)c(C)c3)s2)c1,41*,-3,1,4,0,-3,37*,14*,
CC1CCc2nc3ccc(S(=O)(=O)N4CCC(C(=O)NC(C)c5ccccc5)CC4)cc3c(C(=O)O)c2C1 (configuration not stated),38*,3,4,-3,0,2,45*,14*,
Cc1ccc(C2c3[nH]c4ccccc4c3C[C@H]3C(=O)N(c4ccccc4C(=O)N4CCC[C@@H]4C(=O)O)C(=O)N23)cc1 (some centres not stated),39*,-8,-2,-4,0,2,57*,19*,
C[C@H](NC(=O)C[C@@H]1C[C@@H]2c3cc(NC(=O)C4CCC4)ccc3O[C@@H]2[C@@H](CO)O1)c1ccccc1,3,x,-3,-6,0,1,x,x,
CCCC[C@@H]1C=C(C(=O)O)[C@H](c2ccc(CC)cc2)N1S(=O)(=O)c1ccc(C)cc1,66*,-2,0,0,1,1,49*,15*,
CC(=O)Nc1ccc(C(=S)NCc2ccco2)cc1,1,-1,-6,0,-2,1,x,x,
Cc1ccc2nc(-c3ccc(NC(=O)COCC(=O)O)cc3)sc2c1,42*,4,3,8,3,1,34,8.3*,
O=C(CN1CCCCCC1)Nc1cc(C(F)(F)F)ccc1Cl,-5,-8,0,4,1,-1,x,x,
Cc1ccc(NC(=S)NNC(=O)c2cccc([N+](=O)[O-])c2)cc1Cl,73*,-9,8,3,-3,4,70*,24*,
COC(=O)C1(Cc2ccccc2)NC(c2ccc(F)cc2)C2C(=O)N(C)C(=O)C21 (configuration not stated),-1,0,-7,-4,2,-2,x,x,
CCCC[C@H](CCCc1ccc(F)cc1)CCC(=O)N(c1ccccc1)c1ccccc1,3,x,1,0,2,6,x,x,
O=c1nc(Nc2cccc(Cl)c2)oc2cc(Cl)oc(=O)c12,44*,0,-9,2,-5,4,56*,16*,dCAG dye DR=8.5*
O=c1c2c3c(sc2nc(NCCO)n1CCc1ccccc1)CCCCC3,5,-16,-2,3,3,1,x,x,
COC(=O)C1CCN(C2CN(Cc3cn(Cc4ccc(C(F)(F)F)cc4)nn3)S(=O)(=O)C2)CC1 (configuration not stated),-3,x,5,6,2,3,x,x,
COc1ccc(NC(=O)c2ccccc2NS(=O)(=O)c2ccc(C)cc2)c([N+](=O)[O-])c1,56*,1,0,-3,8,-1,60*,25*,
CC(C)CC(=O)Nc1nnc(SCC(=O)NC2CCCC2)s1,2,6,-3,-2,2,-2,x,x,
COc1cc(OC)c(NC(=O)c2ccc3c(SCC(=O)O)c4c(nc3c2)CCCC4)cc1Cl,51*,7,7,7,2,-3,62*,24*,
CC(=O)c1ccc(-n2c(CCC(=O)O)ccc2-c2ccccc2)cc1,6,2,-4,2,-2,-2,x,x,
CCc1nnc(NS(=O)(=O)c2ccc(NC(=O)c3cccc(Cl)c3)cc2)s1,54*,-4,-4,-7,1,-1,50*,10*,dCAG dye DR=>30
O=C(O)CCC(=O)N1N=C(c2ccc(Br)cc2)CC1c1ccc(Br)cc1 (configuration not stated),38*,1,4,2,0,7,51*,14*,
CC(C)(C)OC(=O)NCC1CCN(S(=O)(=O)Cc2ccccc2)CC1,-5,-6,3,8,0,-9,x,x,
O=C(O)CC(NC(=O)c1sc2ccccc2c1Cl)c1ccc(OC2CCCC2)cc1 (configuration not stated),59*,1,0,3,3,6,73*,25*,dCAG dye DR=i
Cc1ccc(-c2csc(NC(=O)c3ccno3)n2)cc1,45*,5,3,10,4,1,49*,22*,
SMILES,rCAG binder,ABHD5-PLIN5 inh,MBD2 DNA inh,PRMT1 FP inh,UHRF1 MBD2 ctr,LEDGF integ inh,rCAG bind conf,DNA CAG counter,others
Cc1[nH]c2ccccc2c1/C=N/NC(=O)c1cccc(S(=O)(=O)Nc2cccc(C(F)(F)F)c2)c1,65*,-3,2,-1,-3,-1,68*,27*,
COc1ccc(C(=O)Nc2ccc(C(=O)O)cc2NC(=O)c2ccc(OC)cc2)cc1,36*,-3,-2,3,-1,0,20,3,
Cc1nn(CCc2n[nH]c(=S)n2-c2ccc(F)c(Cl)c2)c(C)c1[N+](=O)[O-],6,6,2,5,-3,0,x,x,
O=C(c1ccc(C(F)(F)F)cc1)N1CCC(=O)N(C(COCc2ccc(Cl)cc2)Cc2ccccc2)CC1 (configuration not stated),-8,4,-2,1,0,0,x,x,
CC1(C(=O)NS(=O)(=O)Cc2ccccc2)CCN1C(=O)Cc1ccc(-c2ccccc2)cc1 (configuration not stated),58*,5,5,0,0,3,50*,14*,
O=C(NS(=O)(=O)c1ccc2ccc(S(=O)(=O)NCCSc3ccccc3)cc2c1)c1cccc2ccccc12,88*,0,5,5,1,-2,88*,65*,
Cc1cc(NS(=O)(=O)c2ccc(Nc3nc(-c4ccc(C)c(C)c4)cs3)cc2)no1,88*,-10,5,6,13,4,84*,55*,

# Screening results from PubChem.
